For 36 compounds, growth results are on record in PubChem BioAssay (NCI).

The panel holds about 83,000 compounds, 20% with a hit somewhere; the sample as a whole holds those more often.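 The endpoint reported here, percent growth, reads 100 for growth as untreated, 0 for no net growth and -100 for all cells dead.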 Values without a mark were called inactive. The source made the active and inactive calls. How the source made its calls: active means growth percent below 10; inactive means the rest.

This test relates to T-47D breast. Briefly: NCI-60 one-dose screen, 48 h (100 = growth as untreated, 0 = no growth, -100 = all killed). Conditions: 10 µM unless noted.
Regarding `C=C1C(=O)O[C@H]2[C@H]1CC/C(COC(=O)NCc1cc[nH]c1)=C\CC[C@@]1(C)O[C@@H]21`, the growth was 69.5%. Take `CSc1nc2sc3c(c2c(=O)n1-c1ccc([N+](=O)[O-])cc1)CCCCC3`: the growth is 89%. For the compound `O=C(Nn1c2c(sc1=NCc1ccccc1)C(=O)c1ccccc1C2=O)c1cc2ccc1CCc1ccc(cc1)CC2`, the growth was 35.1%.

`O=C(CN1C(=O)CCC1=O)Nc1ncc(Cc2ccc(F)cc2)s1`: the growth is 103%. Regarding `Cc1ccc(NC(=S)NNC(=S)NNc2ccccc2)cc1C`, the growth is 98.1%. Next, `CCN(CC)CCOc1ccc(C(=C(C)c2ccc(Cl)cc2)c2ccc(OCCN(CC)CC)cc2)cc1`: -66.4% (active); `COC(=O)[C@]1(C)CCC[C@]2(C)[C@H]3C[C@H]4C(C(C)C)=C[C@]3(CC[C@H]21)[C@H]1[C@@H]4[C@@H](OCCC#N)CC[C@@H]1OCCC#N`: 9.81% (active); `COc1ccc(-c2cc(-c3ccc(Cl)cc3)c(C#N)c(=O)n2CCCCC(=O)Nc2ccccc2N)cc1`: 37.5%. In the case of `C=C1C(=O)O[C@H]2[C@H]1CC/C(COC(=O)NCc1ccc(Cn3c(=O)sn(CCI)c3=O)cc1)=C\CC[C@@]1(C)O[C@@H]21`, the growth was 27.1%. With `CC(=O)OC[C@]12CCC(C)(C)C[C@H]1[C@@]1(O)[C@H](O)C[C@@H]3[C@@]4(C)CCCNC(C)(C)[C@@H]4CC[C@@]3(C)[C@]1(C)CC2`, the growth is 104%. For `Cc1cc(=O)[nH]c2c(C#N)cnn12`, the growth is 99.6%.

Consider `O=C(OCc1ccc2c(Cl)cc(Cl)c(O)c2n1)n1cncn1`, for which the growth was 36.1%. `O=C1/C(=C/c2ccc(-c3ccc(Br)cc3)o2)SC(=S)N1CCc1ccc(O)cc1`: the growth was 58.4%. `O=C1CC(N2C(=O)/C(=C/C(Cl)=C\c3ccc([N+](=O)[O-])cc3)SC2=S)C(=O)N1c1ccc(Cl)cc1` (stereo unspecified): the growth is 36.3%. Consider `CCN(CC)c1nc(SCc2ccccc2Cl)ncc1C`, for which the growth is 86.3%. In the case of `N#Cc1c(-c2ccccc2)cc(-c2ccccc2)n(CCCCCC(=O)Nc2ccccc2N)c1=O`, the growth was 48.3%. Consider `CCS/C(Nc1ccccc1)=C(\C#N)C(=O)N/N=C/c1ccc(Cl)cc1Cl`, for which the growth is 17.8%. On to `N#CC1=C(N)Oc2c(sc3c(Br)cccc23)C1c1ccc(F)cc1` (stereo unspecified), for which the growth is 50%. `O=C(Cn1c2c(c3ccccc31)CCCC2)Nc1ccc(-c2nc3ccccc3s2)cc1`: the growth is 80.1%. For the compound `COc1cc(-c2csc(NC(=O)c3cc(-n4cnc(C)c4)cc(C(F)(F)F)c3)n2)cc(OC)c1OC`, the growth was 23.5%. In the case of `CCN(CC)CCCN1C(=O)c2c(c(C)c3c(oc4cc(O)ccc43)c2C)C1=O`, the growth is 97.7%. `COc1cc2oc(-c3cccc(NC(=O)c4cccc(Br)c4)c3)cc(=O)c2c(OC)c1OC`: the growth is 27.7%. Consider `O=C(Cn1c(=O)sc2nc3ccccc3nc21)Nc1ncc(Cc2cccc(Cl)c2Cl)s1`, for which the growth is 81.6%. For the compound `COc1ccc(OC)c(C(=O)/C=C/c2cc3c(c(OC)c2OC)OCO3)c1`, the growth was 70.6%. As to `COC(=O)CCC(=O)C(=O)OC`, the growth is 61.3% [10 mM].

With `O=C1c2c(c3c4ccccc4[nH]c3c3ccc4ccccc4c23)C(=O)N1CCN1CCCCC1`, the growth was 13.6%.

Take `CCO/C=N/C1=C(C#N)C(c2ccc(OC)cc2)c2sc3c(F)cccc3c2O1` (stereo unspecified): the growth is 35.4%. As to `COCCn1c(-c2csc(-c3cn(C)c4ccc(OC)cc34)n2)cc2cccnc21`, the growth is 8.7% (active).

Take `CN1C(=O)/C(=C/c2cn(-c3ccccc3)nc2-c2ccccc2)SC1=S`: the growth is 96.1%. On to `CC(C)NC1CCC(Nc2ccnc3cc(Cl)ccc23)CC1` (stereo unspecified), for which the growth was 80.3%. In the case of `O=S(=O)(Nc1cc(Br)c(O)c2ccccc12)c1ccc(F)cc1`, the growth is 6.12% (active).

Consider `CCN(CC)CCOc1ccc(-c2c(-c3ccccc3)c(=O)oc3ccccc23)cc1`, for which the growth is 47%.

Consider `O=C(/C=C/c1cn(-c2ccccc2)nc1-c1ccc([N+](=O)[O-])cc1)c1ccc(Cl)cc1`, for which the growth is 31.4%.

Turning to `Cc1cc2c(O)c(-c3cccc(Cl)c3)c3sc(=O)oc3c2cc1C`, the growth was 14.8%.

In the case of `Cc1cccc(Cl)c1NC(=O)c1ccc2nc(NC(=O)NCCN(C)C)sc2c1`, the growth is 88.1%. Turning to `O=C(c1ccccc1)C1C(=O)N2C(=S)N(c3ccccc3)C(=O)C2C1c1ccc(Cl)cc1` (stereo unspecified), the growth was 83.1%.
